Data taken from PubChem BioAssay AID1159580 (chemical genetic matrix, 2015).
The whole screen tested about 5,500 compounds, of which about 2,000 (36%) were called active. Another 18% or so got no clear call; they are omitted. Cut-off read from the data, not from the text of the source: active = normalized growth mostly below about 0.91 (no sharp cut-off); inconclusive = no clear call, values can overlap the other calls; inactive = mostly above about 0.92. Some of the results follow.

Experiment: chemical genetic growth profiling, strain panel (AID 1159580);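 note: tested at 20 µM; growth read once vehicle control cultures reached saturation at 30 °C; 1 = growth at the plate median or of vehicle wells; lower values mean less growth of the strain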
Settings: growth OD

Measured: normalized growth

OCCN1C[C@@H](O)[C@@H](O)C(O)C1CO (stereo partly specified)
inactive: S. cerevisiae deletion strains, locus YKL009W, strain mrt4, hits give low values 1.01 | S. cerevisiae deletion strains, locus YKL068W, hits give low values 1.01 | S. cerevisiae deletion strains, locus YKL085W, strain MDH1 (second series), hits give low values 1 | S. cerevisiae deletion strains, locus YKL085W, strain MDH1, hits give low values 1 | S. cerevisiae deletion strains, locus YKL160W, strain elf1, hits give low values 1.01 | S. cerevisiae deletion strains, locus YKL190W, strain CNB1, hits give low values 1.02 | S. cerevisiae deletion strains, locus YKR001C, strain vps1, hits give low values 0.999 | S. cerevisiae deletion strains, locus YKR026C, strain gcn3, hits give low values 1.02 | S. cerevisiae deletion strains, locus YKR091W, strain srl3, hits give low values 1 | S. cerevisiae deletion strains, locus YLL001W, strain dnm1, hits give low values 1.02 | S. cerevisiae deletion strains, locus YLL026W, hits give low values 1.01 | S. cerevisiae deletion strains, locus YLL041C, strain sdh2, hits give low values 1 | S. cerevisiae deletion strains, locus YLR027C, strain aat2, hits give low values 0.992 | S. cerevisiae deletion strains, locus YLR039C, strain RIC1, hits give low values 0.958 | S. cerevisiae deletion strains, locus YLR058C, strain SHM2, hits give low values 1.02 | S. cerevisiae deletion strains, locus YLR102C, strain apc9, hits give low values 0.997 | S. cerevisiae deletion strains, locus YLR113W, strain HOG1, hits give low values 1.04 | S. cerevisiae deletion strains, locus YLR221C, strain rsa3, hits give low values 1.01 | S. cerevisiae deletion strains, locus YLR258W, strain gsy2, hits give low values 1 | S. cerevisiae deletion strains, locus YLR262C, strain YPT6 (second series), hits give low values 0.994 | S. cerevisiae deletion strains, locus YLR262C, strain YPT6, hits give low values 1 | S. cerevisiae deletion strains, locus YLR268W, strain sec22, hits give low values 1 | S. cerevisiae deletion strains, locus YLR320W, strain mms22, hits give low values 1.01 | S. cerevisiae deletion strains, locus YLR330W, strain CHS5, hits give low values 1.01 | S. cerevisiae deletion strains, locus YLR342W, strain FKS1 (second series), hits give low values 1.01 | S. cerevisiae deletion strains, locus YLR342W, strain FKS1, hits give low values 0.99 | S. cerevisiae deletion strains, locus YLR357W, strain rsc2, hits give low values 1 | S. cerevisiae deletion strains, locus YLR370C, strain arc18, hits give low values 1 | S. cerevisiae deletion strains, locus YLR371W, strain rom2, hits give low values 0.995 | S. cerevisiae deletion strains, locus YLR384C, strain iki3, hits give low values 1 | S. cerevisiae deletion strains, locus YLR418C, strain cdc73, hits give low values 0.977 | S. cerevisiae deletion strains, locus YML016C, strain PPZ1, hits give low values 1.01 | S. cerevisiae deletion strains, locus YML032C, strain rad52, hits give low values 1.01 | S. cerevisiae deletion strains, locus YML120C, strain ndi1, hits give low values 1.02 | S. cerevisiae deletion strains, locus YML124C, strain tub3, hits give low values 1.01 | S. cerevisiae deletion strains, locus YMR058W, strain fet3, hits give low values 1 | S. cerevisiae deletion strains, locus YMR078C, strain ctf18, hits give low values 1 | S. cerevisiae deletion strains, locus YMR125W, strain sto1, hits give low values 0.997 | S. cerevisiae deletion strains, locus YMR129W, hits give low values 0.997 | S. cerevisiae deletion strains, locus YMR205C, strain PFK2, hits give low values 1 | S. cerevisiae deletion strains, locus YMR223W, strain ubp8, hits give low values 1 | S. cerevisiae deletion strains, locus YMR231W, strain pep5, hits give low values 1 | S. cerevisiae deletion strains, locus YMR263W, strain SAP30, hits give low values 1.02 | S. cerevisiae deletion strains, locus YMR307W, strain GAS1, hits give low values 1.01 | S. cerevisiae deletion strains, locus YNL067W, strain RPL9B, hits give low values 1.02 | S. cerevisiae deletion strains, locus YNL071W, strain lat1, hits give low values 0.993 | S. cerevisiae deletion strains, locus YNL128W, strain TEP1, hits give low values 1.02 | S. cerevisiae deletion strains, locus YNL153C, strain GIM3, hits give low values 1.01 | S. cerevisiae deletion strains, locus YNL183C, strain NPR1, hits give low values 0.97 | S. cerevisiae deletion strains, locus YNL209W, strain ssb2, hits give low values 1 | S. cerevisiae deletion strains, locus YNL233W, strain BNI4, hits give low values 1.02 | S. cerevisiae deletion strains, locus YNL248C, strain rpa49, hits give low values 1.02 | S. cerevisiae deletion strains, locus YNL250W, strain rad50, hits give low values 1 | S. cerevisiae deletion strains, locus YNL271C, strain bni1, hits give low values 0.986 | S. cerevisiae deletion strains, locus YNL298W, strain CLA4, hits give low values 0.994 | S. cerevisiae deletion strains, locus YNL307C, strain MCK1, hits give low values 1.01 | S. cerevisiae deletion strains, locus YNL322C, strain KRE1 (second series), hits give low values 1.02 | S. cerevisiae deletion strains, locus YNL322C, strain KRE1, hits give low values 1.01 | S. cerevisiae deletion strains, locus YNR049C, strain mso1, hits give low values 1 | S. cerevisiae deletion strains, locus YNR052C, strain pop2, hits give low values 0.999 | S. cerevisiae deletion strains, locus YOL006C, strain TOP1, hits give low values 1.04 | S. cerevisiae deletion strains, locus YOL012C, strain htz1 1.11 | S. cerevisiae deletion strains, locus YOL147C, strain pex11, hits give low values 1 | S. cerevisiae deletion strains, locus YOR001W, strain rrp6, hits give low values 1 | S. cerevisiae deletion strains, locus YOR061W, strain CKA2, hits give low values 1.01 | S. cerevisiae deletion strains, locus YOR069W, strain VPS5, hits give low values 1.01 | S. cerevisiae deletion strains, locus YOR070C, strain gyp1, hits give low values 0.997 | S. cerevisiae deletion strains, locus YOR080W, strain dia2, hits give low values 1.01 | S. cerevisiae deletion strains, locus YOR083W, strain WHI5, hits give low values 1 | S. cerevisiae deletion strains, locus YOR106W, strain vam3, hits give low values 1.03 | S. cerevisiae deletion strains, locus YOR136W, strain idh2, hits give low values 0.998 | S. cerevisiae deletion strains, locus YOR144C, strain elg1, hits give low values 1 | S. cerevisiae deletion strains, locus YOR184W, strain ser1, hits give low values 1 | S. cerevisiae deletion strains, locus YOR231W, strain MKK1, hits give low values 1.01 | S. cerevisiae deletion strains, locus YOR265W, strain rbl2, hits give low values 0.988 | S. cerevisiae deletion strains, locus YOR270C, strain vph1, hits give low values 1.05 | S. cerevisiae deletion strains, locus YOR290C, strain snf2, hits give low values 1.01 | S. cerevisiae deletion strains, locus YOR316C, strain cot1, hits give low values 0.997 | S. cerevisiae deletion strains, locus YPL051W, strain arl3, hits give low values 1 | S. cerevisiae deletion strains, locus YPL055C, strain LGE1, hits give low values 1.05 | S. cerevisiae deletion strains, locus YPL078C, strain atp4, hits give low values 1.01 | S. cerevisiae deletion strains, locus YPL106C, strain sse1, hits give low values 1.03 | S. cerevisiae deletion strains, locus YPL240C, strain hsp82, hits give low values 1 | S. cerevisiae deletion strains, locus YPL241C, strain CIN2, hits give low values 1.01 | S. cerevisiae deletion strains, locus YPL256C, strain CLN2, hits give low values 1.02 | S. cerevisiae deletion strains, locus YPR119W, strain clb2, hits give low values 0.996 | S. cerevisiae deletion strains, locus YPR141C, strain kar3, hits give low values 1 | S. cerevisiae deletion strains, locus YPR163C, strain tif3, hits give low values 1 | S. cerevisiae deletion strains, locus YPR167C, strain met16, hits give low values 0.997 | S. cerevisiae deletion strains, strain wtn01, hits give low values 1 | S. cerevisiae strains, strain wild type, hits give low values 1.01
